Screens (PubChem)
The list is not random: actives were taken first. Their share in the collection is about 7.9%.
M1 antag = antagonists of rat M1 muscarinic receptor | CHO-M1 cells, Fluo-4 calcium, ACh EC80 antagonist mode; active compounds read low | B-score at 10 µM | 64,000 tested, 3.4% active | AID 628, 2007;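 active means calcium fluorescence response, raw or row-and-column corrected B-score, differing from the plate sample mean either way at a set confidence level, mostly lower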
HER2 expr 66K = inhibitors of Her2 protein expression, primary screen, SKBR-3 cells, AlphaScreen, 66K library; Receptor tyrosine-protein kinase erbB-2 (Homo sapiens), P04626; SKBR-3 HER2 protein level, 18-24 h; active compounds read low; HER2 level % of control, % at 10 µM; 65,000 tested, 0.69% active;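 active means HER2 level under 5% of the carrier-only control; inconclusive means no clear call, values can overlap the other calls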;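 further: lower value means stronger loss of Her2 protein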
Cav3 T inh = Cav3.2 calcium influx blockers – cell-based, Fluo-4 calcium fluorescence, FDSS, MLSMR library, primary screen; B-score at 10 µM; 100,000 tested, 4% active; Cav3.2-expressing cells; active compounds read low;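 active means single-dose well whose peak fluorescence ratio is a statistical outlier from its plate by either plate-standardised score or position-corrected B-score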
M1 ag = M1 muscarinic receptor agonists, primary screen, CHO-M1 cells, Fluo-4 calcium, agonist mode; B-score at 10 µM; Fluo-4 calcium fluorescence; active compounds read high; 64,000 tested, 3% active; Muscarinic acetylcholine receptor M1; AID 626, 2007;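 active means fluorescence rise, raw or as B-score row- and column-corrected plate score, outside the 99.7% band of its plate's samples, either direction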
PLAP activator = PLAP enzyme activators, biochemical, luminescence, HTS; Alkaline phosphatase, placental type (Homo sapiens), P05187; purified PLAP enzyme, luminescent substrate read-out; active compounds read high; activation fold at 20 µM; 96,000 tested, 1.2% active; in the data active means activation fold above about 2
M1 agonist conf = rat M1 muscarinic receptor agonists, confirmation, CHO-M1 cells, Fluo-4 calcium, duplicate retest; shares compounds with M1 ag; Fluo-4 calcium fluorescence, agonist mode; actives lie on both sides; 1,700 tested, 19% active; fluorescence change (max-min) at 10 µM;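 active means fluorescence change differs from the solvent-only DMSO control mean at a set confidence level in both duplicate runs; inconclusive means differs from solvent-only control mean in just one of two runs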;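 further: an EC20 dose of acetylcholine follows compound addition during the same imaging run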
M4 agonist ctr = agonist activity at rat M4 receptor, confirmation, counter-screen for M1 allosteric modulator project, cell-based, agonist mode | shares compounds with M1 ag | CHO M4/Gqi5 cells, Fluo-4 calcium fluorescence; actives lie on both sides | fluorescence change (max-min) at 10 µM | 1,700 tested, 9% active;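 active means fluorescence change differing from the plate's solvent-only control wells at 99.7% confidence in both duplicates, whether higher or lower; inconclusive means differs from solvent controls in only one of two duplicates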
A number is an active result; 0 = inactive; ? = inconclusive; - = no result shown.

SMILES	M1 antag	HER2 expr 66K	Cav3 T inh	M1 ag	PLAP activator	M1 agonist conf	M4 agonist ctr
COC(=O)c1c(NC(=O)CSc2n[nH]c(N)n2)sc(C)c1C	0	0	-	0	0	-	-
CC1CC(N(C(=O)c2ccccc2Cl)c2ccccc2)c2ccccc2N1 (centres undefined)	-	-	-	-	0	-	-
CCOc1cc(N2CCOCC2)c(OCC)cc1NS(=O)(=O)c1ccc(Cl)s1	0	0	0	0	0	-	-
Cc1cccc2cc(C(c3nnnn3Cc3ccccc3)N3CCN(c4ccccc4)CC3)c(=O)[nH]c12 (centres undefined)	0	0	0	6.4	0	?	?
C=C(C)C(=O)Nc1cccc(C2=NOC3(C2)C[C@H](C(N)=O)N(C(=O)/C=C/C)C3)c1 (some centres undefined)	-	-	0	-	-	-	-
O=C(CNS(=O)(=O)c1ccccc1)NCc1ccccn1	0	0	0	0	0	-	-
O=C(Nc1ccccc1N1CCN(C(=O)c2ccc(Cl)cc2)CC1)c1ccc2c(c1)OCO2	0	0	0	-2.21	0	0	0
Cc1ccc2nc(/C(C#N)=N/O)[nH]c2c1	0	0	0	3.6	0	?	0
Nc1c(C(=O)NCC2CCCO2)c2nc3ccccc3nc2n1/N=C/c1ccncc1 (centres undefined)	0	0	-	0	-	-	-
C=CCOC(=O)/C(=C\c1ccc(OC)cc1)NC(=O)c1ccco1	-	-	-	-	0	-	-
COc1ccc2c(=O)c(C(=O)NCCc3ccc(OC)c(OC)c3)c[nH]c2c1	0	0	0	4.89	0	?	?
CC(=O)c1ccc(NC(=O)CSc2nnc(-c3ccoc3C)n2Cc2ccccc2)cc1	0	0	0	27	0	?	-75
CCN(CC)S(=O)(=O)c1ccc2oc(SCC3CN=C(c4ccc(OC)cc4)S3)nc2c1 (centres undefined)	0	0	0	8.1	0	-32	?
CCn1c(SCC(=O)Nc2cc(C)ccc2C)nc2c(c1=O)SC(C)C2 (centres undefined)	0	0	0	1.3	0	0	?
C=CCSc1nnc(-c2ccncc2)n1-c1ccc(OCC)cc1	0	0	0	1.7	0	0	0
Cc1ccc(C(=O)N2CCN(S(C)(=O)=O)C2)cc1	0	0	0	4.01	0	?	0
O=C(Nc1ccc(Cc2ccncc2)cc1)c1ccc(S(=O)(=O)N2CCOCC2)cc1	-2.5	0	0	13	0	0	?
CCC(Sc1nc(N)cc(=O)[nH]1)C(=O)NC(C(=O)OC)c1ccccc1 (centres undefined)	0	0	0	3.2	0	0	0
COc1ccccc1OCCCCCc1c(C)n[nH]c1C	0	0	0	0	0	-	-
Cc1ccc(NC(=O)C2CCCN2S(=O)(=O)c2ccc(F)cc2)c(C)c1 (centres undefined)	0	0	0	0	0	-	-
Cc1nn(-c2ccccc2)c(C)c1C(=O)OC/C(O)=C(\C#N)c1nc2ccccc2[nH]1	0	0	-	2.9	0	-21	0
CCOc1cccc(C(=O)Nc2nc(-c3ccc(S(=O)(=O)N4CCOCC4)cc3)cs2)c1	0	0	0	3.7	0	0	0
COc1cc([C@@H]2[C@H]3CN(C)CC=C3C(C#N)=C(N)C2(C#N)C#N)cc2c1OCO2	0	0	0	6.65	0	0	0
COc1ccc(N2CCN(C(=O)CSc3nnc4n3C(C)(C)Cc3ccccc3-4)CC2)cc1	0	0	-	0	0	-	-
COc1ccc(-c2cc(C(F)(F)F)n3nc(C(=O)Nc4cc(C)on4)cc3n2)cc1OC	0	0	-	24	0	179	0
SMILES	M1 antag	HER2 expr 66K	Cav3 T inh	M1 ag	PLAP activator	M1 agonist conf	M4 agonist ctr
COc1cc(-c2nc3cnccn3c2Nc2ccc3c(c2)OCCO3)ccc1O	0	0	0	3.5	0	0	?
C=CCOC(=O)C1=C[C@H](C2CCCCC2)[C@@H](CCCO)[C@H](OCC)O1	-	-	0	-	-	-	-
Cn1c(=O)c2c(nc(SC3C(=O)CC(C)(C)CC3=O)n2C)n(C)c1=O	0	0	0	0	0	-	-
COc1ccc(C(=O)Nc2ccccc2N2CCN(C(=O)C(C)C)CC2)cc1Cl	-	-	0	-	-	-	-
Cc1ccccc1OCCCC(=O)NCc1ccco1	-	-	0	-	0	-	-
CCOC(=O)CSc1nnc(CNC(=O)c2cc(OCC)c(OCC)c(OCC)c2)n1C	0	0	0	0	0	-	-
CN(C)c1oc(-c2cccs2)nc1C#N	0	0	-	0	0	-	-
N=c1c(C(=O)NCc2ccco2)cc2c(=O)n3ccccc3nc2n1CC1CCCO1 (centres undefined)	-	-	0	-	-	-	-
CC(C)(C)C(=O)Nc1ccc(C(=O)NNC(=O)Cc2ccccc2)cc1	-	-	0	-	0	-	-
COC(=O)C1=C(C)N(CCCCCC(=O)O)C(=O)NC1c1ccccc1 (centres undefined)	-	-	0	-	-	-	-
CCOC(=O)C1CCCN(c2ncnc3c2oc2ccccc23)C1 (centres undefined)	-3.3	0	0	4.2	0	0	0
CCN1CC=C2C(C#N)=C(N)C(C#N)(C#N)[C@H](c3cccc(OC)c3OC)[C@H]2C1	0	0	0	271	0	307	?
O=C(CN1CCOCC1)N1CCN(c2ccc3ccccc3n2)CC1	-	-	0	-	-	-	-
O=c1c(O)c(-c2cccs2)oc2ccccc12	-1.56	0	-3.77	140	0	696	622
CC1CCc2cc(F)ccc2N1C(=O)C1(C)CC1(Cl)Cl (centres undefined)	-	-	0	-	0	-	-
O=C(Cn1nnc(-c2ccccc2)n1)OCc1csc(-c2ccccc2)n1	0	0	0	14	0	0	0
CC(C)(C)NS(=O)(=O)c1ccc(NS(C)(=O)=O)cc1	-	-	0	-	0	-	-
Cc1cc(C)c(C(=O)CSc2n[nH]c(=O)n2C2CC2)cc1C	0	0	0	0	0	-	-
COc1cccc(CSc2nnc(-c3ccco3)n2C)c1	0	0	0	0	0	-	-
CCOc1ccc2nc(NCCNC(=O)CC)c(C#N)cc2c1	0	0	0	9.7	0	133	0
CC1=C(C(=O)OCc2ccccc2)C(c2ccccc2OS(=O)(=O)c2ccc(C)cc2)NC(=O)N1CCCC(=O)O (centres undefined)	-	-	0	-	-	-	-
O=S(=O)(NCCOCC(F)(F)C(F)F)c1ccc2oc3ccccc3c2c1	0	0	-4.59	14.6	0	-22.4	0
CC(N=c1ccccn1C(=O)Nc1ccc(Cl)cc1)c1ccco1 (centres undefined)	0	0	0	4	0	-30	?
Cc1ccc(O)c(NC(=O)c2cccc(NC(=O)c3ccco3)c2)c1	0	0	0	2.6	0	-26	0
N=c1c(C(=O)NCc2ccc(F)cc2)cc2c(=O)n3ccccc3nc2n1CC1CCCO1 (centres undefined)	0	0	0	3.7	0	90	?
